# Measured values reported in paper PMC7862700, “An all-to-all approach to the identification of sequence-specific readers for epigenetic DNA modifications on cytosine”.
# How the values were obtained:
# Test in all cases: DAPPL (digital affinity profiling via proximity ligation, sequencing); 10 mM Tris-HCl pH 7.5, 50 mM NaCl, 1 mM DTT, 4% glycerol, room temperature, 30 min; GST-TFs on glutathione beads, 16-mer random dsDNA library, 0.1% formaldehyde crosslink after washing; high values mean tight binding
# FLI1 = target: T1, FLI1 (Homo sapiens, UniProt Q01543 1-452); settings: protein: recombinant; tags: N-terminal GST; dsDNA, one strand shown
# T1 sequence: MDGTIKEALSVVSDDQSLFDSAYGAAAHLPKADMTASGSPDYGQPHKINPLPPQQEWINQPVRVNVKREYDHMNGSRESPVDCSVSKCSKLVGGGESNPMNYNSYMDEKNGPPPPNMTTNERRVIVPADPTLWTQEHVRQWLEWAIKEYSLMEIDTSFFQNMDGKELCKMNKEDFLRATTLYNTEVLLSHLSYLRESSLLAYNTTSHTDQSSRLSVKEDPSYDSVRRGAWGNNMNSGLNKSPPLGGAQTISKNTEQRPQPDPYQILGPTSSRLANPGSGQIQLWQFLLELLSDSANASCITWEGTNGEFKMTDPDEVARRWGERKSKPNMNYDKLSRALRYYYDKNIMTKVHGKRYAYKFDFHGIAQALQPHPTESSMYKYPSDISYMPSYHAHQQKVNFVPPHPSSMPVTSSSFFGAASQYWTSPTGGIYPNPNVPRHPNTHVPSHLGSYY
# Method in brief: (§1)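 A tag-only sample was pooled with DNA-barcoded human transcription factors that had been expressed in yeast as GST fusions and captured on glutathione beads. The pools were incubated for 30 min at room temperature with 200 nmole of a random double-stranded 16-mer DNA library in Tris/NaCl/DTT/glycerol buffer, then washed, crosslinked with 0.1% formaldehyde, proximity-ligated (BsaI/T4 ligase, 1 h, 37 °C), PCR-amplified and sequenced on an Illumina NextSeq500. Binding signal is each hexamer's read frequency for a factor divided by its frequency for the tag-only sample.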
# ELK1 = target: T2, ELK1 (Homo sapiens, UniProt P19419 1-428); settings: protein: recombinant; tags: N-terminal GST; dsDNA, one strand shown
# T2 sequence: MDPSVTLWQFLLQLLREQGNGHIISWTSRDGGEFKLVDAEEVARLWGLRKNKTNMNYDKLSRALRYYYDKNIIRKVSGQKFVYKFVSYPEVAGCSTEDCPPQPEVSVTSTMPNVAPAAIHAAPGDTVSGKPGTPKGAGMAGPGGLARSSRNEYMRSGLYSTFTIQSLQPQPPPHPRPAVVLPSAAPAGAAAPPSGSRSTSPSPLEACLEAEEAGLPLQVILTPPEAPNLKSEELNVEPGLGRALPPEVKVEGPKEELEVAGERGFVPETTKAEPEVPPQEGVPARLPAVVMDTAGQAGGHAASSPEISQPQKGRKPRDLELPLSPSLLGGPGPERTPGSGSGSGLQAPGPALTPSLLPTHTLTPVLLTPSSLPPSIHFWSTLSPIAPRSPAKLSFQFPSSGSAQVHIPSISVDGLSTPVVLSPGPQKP
# Method in brief: as §1
# GABPA = target: T3, GABPA (Homo sapiens, UniProt Q06546 1-454); settings: protein: recombinant; tags: N-terminal GST; dsDNA, one strand shown
# T3 sequence: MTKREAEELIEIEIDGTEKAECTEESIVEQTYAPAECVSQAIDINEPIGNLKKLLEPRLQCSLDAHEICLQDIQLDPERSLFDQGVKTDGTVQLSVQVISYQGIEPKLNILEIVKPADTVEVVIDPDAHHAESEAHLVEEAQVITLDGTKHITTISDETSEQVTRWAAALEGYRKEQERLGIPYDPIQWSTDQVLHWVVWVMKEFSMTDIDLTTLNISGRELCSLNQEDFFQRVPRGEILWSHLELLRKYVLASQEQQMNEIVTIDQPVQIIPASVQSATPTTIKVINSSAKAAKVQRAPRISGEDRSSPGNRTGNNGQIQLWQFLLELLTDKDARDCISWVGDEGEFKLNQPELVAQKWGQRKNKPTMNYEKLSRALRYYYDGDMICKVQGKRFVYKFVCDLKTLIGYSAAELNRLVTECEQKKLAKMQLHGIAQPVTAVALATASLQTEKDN
# Method in brief: as §1
# ERG = target: T4, ERG (Homo sapiens, UniProt P11308 1-479); settings: protein: recombinant; tags: N-terminal GST; dsDNA, one strand shown
# T4 sequence: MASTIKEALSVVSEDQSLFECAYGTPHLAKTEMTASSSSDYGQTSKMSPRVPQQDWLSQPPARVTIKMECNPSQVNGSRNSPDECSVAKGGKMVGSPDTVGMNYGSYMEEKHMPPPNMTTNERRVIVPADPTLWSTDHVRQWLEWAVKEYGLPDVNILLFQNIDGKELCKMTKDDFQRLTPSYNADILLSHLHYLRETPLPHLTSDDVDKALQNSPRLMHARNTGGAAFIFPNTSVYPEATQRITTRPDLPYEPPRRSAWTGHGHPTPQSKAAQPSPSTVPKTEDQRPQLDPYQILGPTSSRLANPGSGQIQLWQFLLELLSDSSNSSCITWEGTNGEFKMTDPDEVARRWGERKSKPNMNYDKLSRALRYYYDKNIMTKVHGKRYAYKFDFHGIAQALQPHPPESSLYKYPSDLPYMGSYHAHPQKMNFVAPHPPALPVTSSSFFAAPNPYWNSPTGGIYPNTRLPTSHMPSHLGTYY
# Method in brief: as §1
# ELF1 = ELF1 (Homo sapiens, UniProt P32519 1-619); settings: protein: recombinant; tags: N-terminal GST; dsDNA, one strand shown
# Method in brief: as §1
# EHF = target: T5, EHF (Homo sapiens, UniProt Q9NZC4 1-300); settings: protein: recombinant; tags: N-terminal GST; dsDNA, one strand shown
# T5 sequence: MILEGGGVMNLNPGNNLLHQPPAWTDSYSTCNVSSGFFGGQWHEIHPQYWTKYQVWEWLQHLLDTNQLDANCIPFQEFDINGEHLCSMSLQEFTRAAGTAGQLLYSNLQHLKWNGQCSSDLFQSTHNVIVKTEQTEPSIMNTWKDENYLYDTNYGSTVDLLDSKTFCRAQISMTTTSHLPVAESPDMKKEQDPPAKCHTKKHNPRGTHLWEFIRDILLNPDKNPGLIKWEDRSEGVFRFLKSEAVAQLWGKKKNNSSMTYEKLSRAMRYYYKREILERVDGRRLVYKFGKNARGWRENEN
# Method in brief: as §1
# SPI1 = SPI1 (Homo sapiens, UniProt P17947 1-270); settings: protein: recombinant; tags: N-terminal GST; dsDNA, one strand shown
# Method in brief: as §1
# SPIB = SPIB (Homo sapiens, UniProt Q01892 1-262); settings: protein: recombinant; tags: N-terminal GST; dsDNA, one strand shown
# Method in brief: as §1
# FEV = target: T6, FEV (Homo sapiens, UniProt Q99581 1-238); settings: protein: recombinant; tags: N-terminal GST; dsDNA, one strand shown
# T6 sequence: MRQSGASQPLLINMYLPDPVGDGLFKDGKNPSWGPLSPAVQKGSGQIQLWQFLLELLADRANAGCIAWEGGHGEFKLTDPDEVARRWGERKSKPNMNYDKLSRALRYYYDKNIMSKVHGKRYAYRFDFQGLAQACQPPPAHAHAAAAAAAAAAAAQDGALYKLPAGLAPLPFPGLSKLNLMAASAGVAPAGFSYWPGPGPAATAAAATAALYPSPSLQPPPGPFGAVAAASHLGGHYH
# Method in brief: as §1
# ETV5 = ETV5 (Homo sapiens, UniProt P41161 1-510); settings: protein: recombinant; tags: N-terminal GST; dsDNA, one strand shown
# Method in brief: as §1
# HSF1 = HSF1 (Homo sapiens, UniProt Q00613 1-529); settings: protein: recombinant; tags: N-terminal GST; chain copies: 3; dsDNA, one strand shown
# Method in brief: as §1
# SPIC = target: T7, SPIC (Homo sapiens, UniProt Q8N5J4 1-248); settings: protein: recombinant; tags: N-terminal GST; dsDNA, one strand shown
# T7 sequence: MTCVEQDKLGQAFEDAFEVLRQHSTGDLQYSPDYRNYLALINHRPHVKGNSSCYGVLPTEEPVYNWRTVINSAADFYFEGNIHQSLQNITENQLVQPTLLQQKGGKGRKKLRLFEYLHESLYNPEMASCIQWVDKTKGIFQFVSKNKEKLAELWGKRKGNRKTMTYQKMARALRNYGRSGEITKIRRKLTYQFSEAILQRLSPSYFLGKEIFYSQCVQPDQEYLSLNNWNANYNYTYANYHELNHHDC
# Method in brief: as §1
# ELF4 = ELF4 (Homo sapiens, UniProt Q99607 1-663); settings: protein: recombinant; tags: N-terminal GST; dsDNA, one strand shown
# Method in brief: as §1
# ELK4 = target: T8, ELK4 (Homo sapiens, UniProt P28324-2 1-405); settings: protein: recombinant; tags: N-terminal GST; dsDNA, one strand shown
# T8 sequence: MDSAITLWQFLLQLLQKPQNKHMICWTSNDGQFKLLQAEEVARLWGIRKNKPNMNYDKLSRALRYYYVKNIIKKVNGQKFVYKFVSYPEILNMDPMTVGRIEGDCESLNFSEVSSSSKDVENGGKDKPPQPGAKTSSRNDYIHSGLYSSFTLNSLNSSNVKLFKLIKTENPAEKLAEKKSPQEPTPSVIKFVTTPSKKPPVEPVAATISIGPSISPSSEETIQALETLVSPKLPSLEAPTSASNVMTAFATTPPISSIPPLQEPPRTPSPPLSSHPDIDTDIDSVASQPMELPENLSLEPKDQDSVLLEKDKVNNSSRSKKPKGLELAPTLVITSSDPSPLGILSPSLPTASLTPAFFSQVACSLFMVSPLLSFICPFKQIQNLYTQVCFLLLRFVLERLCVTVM
# Method in brief: as §1
# ETV2 = target: T9, ETV2 (Homo sapiens, UniProt O00321 1-342); settings: protein: recombinant; tags: N-terminal GST; dsDNA, one strand shown
# T9 sequence: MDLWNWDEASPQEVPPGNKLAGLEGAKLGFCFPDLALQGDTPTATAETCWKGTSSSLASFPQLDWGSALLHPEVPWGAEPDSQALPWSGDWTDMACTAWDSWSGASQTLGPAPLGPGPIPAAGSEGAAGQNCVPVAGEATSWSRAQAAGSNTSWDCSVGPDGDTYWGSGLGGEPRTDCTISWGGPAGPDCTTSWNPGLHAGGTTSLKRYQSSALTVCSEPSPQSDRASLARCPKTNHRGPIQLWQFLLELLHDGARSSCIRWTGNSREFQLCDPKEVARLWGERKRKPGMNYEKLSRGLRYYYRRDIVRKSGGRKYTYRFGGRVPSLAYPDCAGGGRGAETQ
# Method in brief: as §1
# ELF3 = target: T10, ELF3 (Homo sapiens, UniProt P78545 1-371); settings: protein: recombinant; tags: N-terminal GST; dsDNA, one strand shown
# T10 sequence: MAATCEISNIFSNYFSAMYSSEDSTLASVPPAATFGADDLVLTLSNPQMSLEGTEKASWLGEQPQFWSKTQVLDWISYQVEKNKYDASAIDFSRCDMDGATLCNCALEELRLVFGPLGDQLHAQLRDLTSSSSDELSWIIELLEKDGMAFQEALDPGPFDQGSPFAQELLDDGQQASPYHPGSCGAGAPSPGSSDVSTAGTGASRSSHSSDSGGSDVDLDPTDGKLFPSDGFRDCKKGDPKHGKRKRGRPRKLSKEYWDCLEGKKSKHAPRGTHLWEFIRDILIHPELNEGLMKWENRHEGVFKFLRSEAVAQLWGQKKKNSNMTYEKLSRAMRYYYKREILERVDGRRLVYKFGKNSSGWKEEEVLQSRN
# Method in brief: as §1
# CRX = CRX (Homo sapiens, UniProt O43186 1-299); settings: protein: recombinant; tags: N-terminal GST; dsDNA, one strand shown
# Method in brief: as §1
# ETV1 = ETV1 (Homo sapiens, UniProt P50549 1-477); settings: protein: recombinant; tags: N-terminal GST; dsDNA, one strand shown
# Method in brief: as §1
# Chain of ETV5 (P41161 whole entry): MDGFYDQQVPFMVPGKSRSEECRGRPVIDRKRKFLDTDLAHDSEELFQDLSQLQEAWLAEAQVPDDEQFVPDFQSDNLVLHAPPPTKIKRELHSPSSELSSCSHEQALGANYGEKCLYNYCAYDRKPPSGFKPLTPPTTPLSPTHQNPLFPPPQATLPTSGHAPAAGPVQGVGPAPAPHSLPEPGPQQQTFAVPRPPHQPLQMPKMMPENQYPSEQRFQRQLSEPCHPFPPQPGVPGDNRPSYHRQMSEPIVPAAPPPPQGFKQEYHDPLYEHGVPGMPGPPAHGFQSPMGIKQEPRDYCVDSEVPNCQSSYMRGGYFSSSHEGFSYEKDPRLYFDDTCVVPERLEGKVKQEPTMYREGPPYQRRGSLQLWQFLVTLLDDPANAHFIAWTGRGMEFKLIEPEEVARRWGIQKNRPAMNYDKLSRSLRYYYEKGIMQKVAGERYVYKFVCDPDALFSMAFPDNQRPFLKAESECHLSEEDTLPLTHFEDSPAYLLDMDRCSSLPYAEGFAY
# Chain of SPIB (Q01892 whole entry): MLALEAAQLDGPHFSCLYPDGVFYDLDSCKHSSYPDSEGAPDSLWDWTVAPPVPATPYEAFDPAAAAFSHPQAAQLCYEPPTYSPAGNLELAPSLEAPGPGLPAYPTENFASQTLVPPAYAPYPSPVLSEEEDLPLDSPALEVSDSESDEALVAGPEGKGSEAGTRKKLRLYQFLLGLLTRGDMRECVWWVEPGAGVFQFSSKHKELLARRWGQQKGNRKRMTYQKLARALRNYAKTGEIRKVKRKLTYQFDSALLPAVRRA
# Chain of ETV1 (P50549 whole entry): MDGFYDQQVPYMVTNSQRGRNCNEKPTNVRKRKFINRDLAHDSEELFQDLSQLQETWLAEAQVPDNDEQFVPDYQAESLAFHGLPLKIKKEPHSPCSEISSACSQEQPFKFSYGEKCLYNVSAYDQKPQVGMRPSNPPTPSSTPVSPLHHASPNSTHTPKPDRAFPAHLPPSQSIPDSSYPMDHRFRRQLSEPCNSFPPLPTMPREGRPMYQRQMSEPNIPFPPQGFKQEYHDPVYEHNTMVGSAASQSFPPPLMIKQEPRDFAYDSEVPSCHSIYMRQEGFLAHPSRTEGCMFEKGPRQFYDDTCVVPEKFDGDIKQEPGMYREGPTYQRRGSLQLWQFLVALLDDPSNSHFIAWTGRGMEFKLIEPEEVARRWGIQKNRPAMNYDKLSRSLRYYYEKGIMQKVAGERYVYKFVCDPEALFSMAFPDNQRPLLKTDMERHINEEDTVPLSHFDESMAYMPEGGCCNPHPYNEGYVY
# Chain of CRX (O43186 whole entry): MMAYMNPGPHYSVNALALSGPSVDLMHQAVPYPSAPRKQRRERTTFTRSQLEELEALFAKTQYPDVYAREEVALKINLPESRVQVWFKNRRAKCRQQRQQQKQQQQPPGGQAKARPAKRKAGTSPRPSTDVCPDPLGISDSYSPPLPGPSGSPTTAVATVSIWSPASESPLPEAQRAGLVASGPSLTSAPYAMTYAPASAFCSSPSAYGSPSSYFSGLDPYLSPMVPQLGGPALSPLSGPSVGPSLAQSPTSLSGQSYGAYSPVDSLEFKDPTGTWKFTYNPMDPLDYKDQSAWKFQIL
# Chain of ELF1 (P32519 whole entry): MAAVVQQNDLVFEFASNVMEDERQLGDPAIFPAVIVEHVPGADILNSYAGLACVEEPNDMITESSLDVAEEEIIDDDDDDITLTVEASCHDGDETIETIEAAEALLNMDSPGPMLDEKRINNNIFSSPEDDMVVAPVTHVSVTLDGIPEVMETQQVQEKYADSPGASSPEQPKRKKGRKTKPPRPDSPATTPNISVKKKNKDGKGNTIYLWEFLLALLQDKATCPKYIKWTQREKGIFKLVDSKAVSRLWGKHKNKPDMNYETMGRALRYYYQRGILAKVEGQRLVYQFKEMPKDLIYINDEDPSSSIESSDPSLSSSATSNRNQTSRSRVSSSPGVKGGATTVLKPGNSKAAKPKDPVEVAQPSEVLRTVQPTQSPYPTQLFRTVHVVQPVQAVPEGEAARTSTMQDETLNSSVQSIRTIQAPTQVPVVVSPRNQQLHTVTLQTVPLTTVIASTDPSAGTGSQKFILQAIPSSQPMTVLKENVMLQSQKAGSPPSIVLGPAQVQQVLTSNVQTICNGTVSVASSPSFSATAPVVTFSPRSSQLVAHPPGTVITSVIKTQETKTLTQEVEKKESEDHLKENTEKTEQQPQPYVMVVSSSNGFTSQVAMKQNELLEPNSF
# Chain of HSF1 (Q00613 whole entry): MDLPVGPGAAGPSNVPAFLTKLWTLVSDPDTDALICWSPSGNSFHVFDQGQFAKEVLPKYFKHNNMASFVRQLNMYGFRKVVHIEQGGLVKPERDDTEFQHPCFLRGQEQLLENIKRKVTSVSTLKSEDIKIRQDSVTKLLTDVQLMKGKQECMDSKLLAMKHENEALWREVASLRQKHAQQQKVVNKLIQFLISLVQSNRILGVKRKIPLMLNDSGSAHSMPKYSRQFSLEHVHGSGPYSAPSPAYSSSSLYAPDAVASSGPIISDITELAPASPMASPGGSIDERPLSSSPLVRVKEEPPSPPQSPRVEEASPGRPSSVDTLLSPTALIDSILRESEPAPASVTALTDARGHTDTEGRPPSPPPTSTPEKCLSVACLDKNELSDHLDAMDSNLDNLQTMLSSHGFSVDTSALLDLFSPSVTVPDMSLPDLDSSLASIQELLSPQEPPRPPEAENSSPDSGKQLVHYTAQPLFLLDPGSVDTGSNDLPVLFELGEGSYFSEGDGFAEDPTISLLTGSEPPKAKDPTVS
# Chain of ELF4 (Q99607 whole entry): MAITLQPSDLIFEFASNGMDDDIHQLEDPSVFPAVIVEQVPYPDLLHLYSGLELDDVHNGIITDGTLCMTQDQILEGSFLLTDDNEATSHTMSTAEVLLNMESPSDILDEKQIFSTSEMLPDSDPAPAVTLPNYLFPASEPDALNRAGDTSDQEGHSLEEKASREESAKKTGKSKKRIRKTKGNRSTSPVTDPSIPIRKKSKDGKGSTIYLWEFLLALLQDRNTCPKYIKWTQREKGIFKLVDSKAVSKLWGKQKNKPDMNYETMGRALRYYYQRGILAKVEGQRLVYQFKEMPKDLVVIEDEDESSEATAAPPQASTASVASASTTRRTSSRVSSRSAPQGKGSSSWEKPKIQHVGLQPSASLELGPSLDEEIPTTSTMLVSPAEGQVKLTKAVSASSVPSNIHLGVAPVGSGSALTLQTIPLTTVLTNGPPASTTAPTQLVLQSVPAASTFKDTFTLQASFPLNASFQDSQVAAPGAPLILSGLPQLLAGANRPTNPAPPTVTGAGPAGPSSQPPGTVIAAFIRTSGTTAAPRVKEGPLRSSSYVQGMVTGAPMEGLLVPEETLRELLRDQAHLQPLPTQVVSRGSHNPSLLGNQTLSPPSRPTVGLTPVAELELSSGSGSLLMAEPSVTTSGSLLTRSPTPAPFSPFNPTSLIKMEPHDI
sequence,measurement,setting,value
AATCAG,binding signal,FLI1,"1.1 fold enrichment (6-mer frequency, TF over GST control)"
same,binding signal,ELK1,"1.05 fold enrichment (6-mer frequency, TF over GST control)"
same,binding signal,GABPA,"1.19 fold enrichment (6-mer frequency, TF over GST control)"
same,binding signal,ERG,"1.07 fold enrichment (6-mer frequency, TF over GST control)"
same,binding signal,ELF1,"1.1 fold enrichment (6-mer frequency, TF over GST control)"
same,binding signal,EHF,"1.02 fold enrichment (6-mer frequency, TF over GST control)"
same,binding signal,SPI1,"1.04 fold enrichment (6-mer frequency, TF over GST control)"
same,binding signal,SPIB,"1.19 fold enrichment (6-mer frequency, TF over GST control)"
same,binding signal,FEV,"1.07 fold enrichment (6-mer frequency, TF over GST control)"
same,binding signal,ETV5,"1.15 fold enrichment (6-mer frequency, TF over GST control)"
same,binding signal,HSF1,"1.19 fold enrichment (6-mer frequency, TF over GST control)"
same,binding signal,SPIC,"1.2 fold enrichment (6-mer frequency, TF over GST control)"
same,binding signal,ELF4,"1.05 fold enrichment (6-mer frequency, TF over GST control)"
same,binding signal,ELK4,"1.16 fold enrichment (6-mer frequency, TF over GST control)"
same,binding signal,ETV2,"1.01 fold enrichment (6-mer frequency, TF over GST control)"
same,binding signal,ELF3,"1.14 fold enrichment (6-mer frequency, TF over GST control)"
same,binding signal,CRX,"1.42 fold enrichment (6-mer frequency, TF over GST control)"
same,binding signal,ETV1,"1.01 fold enrichment (6-mer frequency, TF over GST control)"
